Data from PubChem BioAssay (NCATS).
For some of these results: Potency and affinity values are given separately. Calls of active or inactive are those of the source. Numbered stars: 1 amine (or outer) side, 2 acyl side, 3 side chain; on linkers, the order of the positions; unused ones are H or OH. Bridge positions count the residues as written; N and C are the ends. Square brackets hold non-standard residues; d marks the D form. Peptide text beside a SMILES is read from it. I, II: the chains in the order shown. Actinocin(9to1) = Cc1c2oc3c(C)ccc(C(=O)[*:1])c3nc-2c(C(=O)[*:2])c(N)c1=O; NMeV = CN[C@H](C(=O)O)C(C)C; Sar = CNCC(=O)O

Columns and labels:
[1] = Ebola virus entry assay, green fluorescence channel
[2] = Ebola virus entry assay, ratio channel readout
[3] = Ebola virus entry assay, blue channel fluorescence
[4] = Ebola virus entry assay, blue channel fluorescence; remark: listed apart in the source
[5] = Ebola virus entry assay, reporter ratio channel
[6] = Ebola virus entry reporter assay, green channel fluorescence
[7] = Ebola virus entry cell assay, ratio channel
[8] = Ebola virus entry assay, ratio channel
[9] = Ebola virus entry assay, green channel fluorescence
[10] = Ebola virus entry assay, blue channel (ratio component)
[11] = AC50: Channel type: primary unless noted, outcome: Channel type: primary unless noted

Measured: AC50

O=C(O)c1ccc(-n2nc(-c3ccccc3O)nc2-c2ccccc2O)cc1
inactive: [1] | [2] | [3] | [4] | [5]; [11] | [6] | [7]

CC(C)C1CCC(C(=O)N[C@H](Cc2ccccc2)C(=O)O)CC1 (stereo not given in full)
inactive: [1] | [2] | [8] | [9] | [4] | [5]; [11] | [10] | [7]

COC(=O)C1=C(C)NC(C)=C(C(=O)OC(C)C)C1c1cccc2nonc12 (stereo not given)
inactive: [1] | [2] | [8] | [9] | [4] | [5]; [11] | [10] | [6] | [7]

CC(=O)Nc1nnc(S(N)(=O)=O)s1
inactive: [1] | [2] | [3] | [4] | [5]; [11] | [10] | [6] | [7]

Cc1ccccc1N1C(=O)c2cc(S(N)(=O)=O)c(Cl)cc2NC1C (stereo not given)
inactive: [1] | [2] | [8] | [9] | [4] | [5]; [11] | [10] | [7]

CN(C)[C@@H]1C(=O)C(C(N)=O)=C(O)[C@@]2(O)C(=O)C3=C(O)c4c(O)cccc4[C@@](C)(O)[C@H]3C[C@@H]12
inactive: [1] | [2] | [8] | [4] | [7]
active: [5]; [11] 31.6 µM

CCOC(=O)[C@H](CCc1ccccc1)N[C@@H](C)C(=O)N1Cc2cc(OC)c(OC)cc2C[C@H]1C(=O)O
inactive: [1] | [2] | [8] | [9] | [4] | [5]; [11] | [10] | [7]

CO/N=C1\CN(c2nc3c(cc2F)c(=O)c(C(=O)O)cn3C2CC2)CC1CN (stereo not given)
inactive: [1] | [2] | [8] | [9] | [4] | [5]; [11] | [10] | [7]

CCC(C(N)=O)N1CCCC1=O (stereo not given)
inactive: [1] | [2] | [8] | [9] | [4] | [5]; [11] | [10] | [7]

CCOC(=O)[C@H](CCc1ccccc1)N[C@@H](C)C(=O)N1Cc2ccccc2C[C@H]1C(=O)O
inactive: [1] | [2] | [8] | [9] | [4] | [5]; [11] | [10] | [6] | [7]

NCC1(CC(=O)O)CCCCC1
inactive: [1] | [2] | [8] | [9] | [4] | [5]; [11] | [10] | [7]

CC1(C)S[C@@H]2[C@H](NC(=O)[C@H](N)c3ccccc3)C(=O)N2[C@H]1C(=O)O
inactive: [1] | [2] | [8] | [9] | [4] | [5]; [11] | [10] | [6] | [7]

Cc1c2oc3c(C)ccc(C(=O)N[C@@H]4C(=O)N[C@H](C(C)C)C(=O)N5CCC[C@H]5C(=O)N(C)CC(=O)N(C)[C@@H](C(C)C)C(=O)O[C@@H]4C)c3nc-2c(C(=O)N[C@@H]2C(=O)N[C@H](C(C)C)C(=O)N3CCC[C@H]3C(=O)N(C)CC(=O)N(C)[C@@H](C(C)C)C(=O)O[C@@H]2C)c(N)c1=O (I: T[dV]P[Sar][NMeV] / II: T[dV]P[Sar][NMeV]; ester I:1-I:C, II:1-II:C; linker I:N-II:N via Actinocin(9to1))
inactive: [1] | [2] | [8] | [9] | [4] | [5]; [11] | [10] | [7]

C#CCN(C)[C@H](C)Cc1ccccc1
inactive: [1] | [2] | [9] | [4] | [5]; [11] | [10] | [6] | [7]

Nc1nc2c(ncn2COCCO)c(=O)[nH]1
inactive: [1] | [2] | [8] | [9] | [4] | [5]; [11] | [10] | [7]

C1N2CN3CN1CN(C2)C3
inactive: [1] | [2] | [9] | [4] | [5]; [11] | [10] | [6] | [7]

CC(c1cc2ccccc2s1)N(O)C(N)=O (stereo not given)
inactive: [1] | [2] | [8] | [9] | [4] | [5]; [11] | [10] | [6] | [7]

Cc1ccc(S(=O)(=O)NC(=O)NN2CCCCCC2)cc1
inactive: [1] | [2] | [8] | [9] | [5]; [11] | [10] | [7]

C=C1CC[C@@]2(O)[C@H]3Cc4ccc(O)c5c4[C@@]2(CCN3CC2CC2)[C@H]1O5
inactive: [1] | [2] | [8] | [9] | [4] | [5]; [11] | [10] | [6] | [7]

CC(C)c1c(C(=O)Nc2ccccc2)c(-c2ccccc2)c(-c2ccc(F)cc2)n1CC[C@@H](O)C[C@@H](O)CC(=O)O
inactive: [1] | [2] | [8] | [9] | [5]; [11] | [10] | [6] | [7]

CC(C)NC[C@@H](O)COc1ccc(CC(N)=O)cc1
inactive: [1] | [2] | [9] | [4] | [5]; [11] | [10] | [6] | [7]

Nc1ccn([C@@H]2O[C@H](CO)[C@@H](O)C2(F)F)c(=O)n1
inactive: [1] | [2] | [8] | [9] | [4] | [5]; [11] | [10] | [7]

O=C1OCCN1/N=C/c1ccc([N+](=O)[O-])o1
inactive: [1] | [2] | [8] | [9] | [4] | [5]; [11] | [10] | [6] | [7]

Cc1ccc(-c2nc3ccc(C)cn3c2CC(=O)N(C)C)cc1
inactive: [1] | [2] | [9] | [4] | [5]; [11] | [10] | [6] | [7]

CN(C)C(=N)N=C(N)N
inactive: [1] | [2] | [8] | [9] | [4] | [5]; [11] | [10] | [7]

Cc1ncc([N+](=O)[O-])n1CCO
inactive: [1] | [2] | [8] | [9] | [5]; [11] | [6] | [7]

CCOC(=O)N1CCC(=C2c3ccc(Cl)cc3CCc3cccnc32)CC1
active: [8] 6.31 µM | [5]; [11] 6.31 µM
inactive: [1] | [2] | [7]

N[C@@H]1C[C@H]1c1ccccc1
inactive: [1] | [2] | [8] | [9] | [4] | [5]; [11] | [10] | [6] | [7]

CCCCc1ncc(/C=C(\Cc2cccs2)C(=O)O)n1Cc1ccc(C(=O)O)cc1
inactive: [1] | [2] | [8] | [9] | [4] | [5]; [11] | [10] | [6] | [7]

CNS(=O)(=O)Cc1ccc2[nH]cc(CCN(C)C)c2c1
inactive: [1] | [2] | [8] | [9] | [4] | [5]; [11] | [10] | [6] | [7]

C[C@]12CC[C@@H]3c4ccc(O)cc4C[C@@H](CCCCCCCCCS(=O)CCCC(F)(F)C(F)(F)F)[C@H]3[C@@H]1CC[C@@H]2O (stereo not given in full)
active: [7] 2 µM
inactive: [1] | [2] | [8] | [5]; Channel type: confirmation | [5]; Channel type: primary | [10]

CN1C(CCl)Nc2cc(Cl)c(S(N)(=O)=O)cc2S1(=O)=O (stereo not given)
inactive: [1] | [2] | [8] | [9] | [4] | [5]; [11] | [10] | [7]

Nc1[nH]c(=O)ncc1F
inactive: [1] | [2] | [9] | [4] | [5]; [11] | [10] | [6] | [7]

CC(C)(C#N)c1cc(Cn2cncn2)cc(C(C)(C)C#N)c1
inactive: [1] | [2] | [8] | [9] | [4] | [5]; [11] | [10] | [6] | [7]

CC(C(=O)O)c1cccc(C(=O)c2ccccc2)c1 (stereo not given)
inactive: [1] | [3] | [9] | [4] | [5]; [11] | [10] | [7]

N[C@@H]1CONC1=O
inactive: [1] | [2] | [9] | [4] | [5]; [11] | [10] | [7]

O=C(O)c1cn(C2CC2)c2cc(N3CCNCC3)c(F)cc2c1=O
inactive: [1] | [2] | [9] | [4] | [5]; [11] | [10] | [6] | [7]

CC1Cc2ccccc2N1NC(=O)c1ccc(Cl)c(S(N)(=O)=O)c1 (stereo not given)
inactive: [1] | [2] | [9] | [4] | [5]; [11] | [10] | [7]

NCC(CC(=O)O)c1ccc(Cl)cc1 (stereo not given)
inactive: [1] | [2] | [4] | [5]; [11] | [10] | [6] | [7]

O=C1CCc2ccc(OCCCCN3CCN(c4cccc(Cl)c4Cl)CC3)cc2N1
active: [7] 14.1 µM
inactive: [1] | [2] | [9] | [5]; [11] | [10]

COC(=O)[C@@H]1CC2=CC(=O)CC[C@]2(C)[C@@]23O[C@@H]2C[C@@]2(C)[C@@H](CC[C@@]24CCC(=O)O4)[C@H]13
inactive: [1] | [2] | [9] | [4] | [5]; [11] | [10] | [6] | [7]

O=C(O)COCCN1CCN(C(c2ccccc2)c2ccc(Cl)cc2)CC1 (stereo not given)
inactive: [1] | [2] | [9] | [4] | [5]; [11] | [10] | [6] | [7]

NS(=O)(=O)c1cc2c(cc1Cl)NC=NS2(=O)=O
inactive: [1] | [3] | [9] | [4] | [5]; [11] | [10] | [7]

NC(=O)N1c2ccccc2CC(=O)c2ccccc21
inactive: [1] | [3] | [9] | [4] | [5]; [11] | [10] | [6] | [7]

NCCCC(O)(P(=O)(O)O)P(=O)(O)O
active: [7] 3.98 µM
inactive: [1] | [2] | [5]; [11] inactive [Channel type: confirmation] | [10]

CN(C)/N=N/c1nc[nH]c1C(N)=O
inactive: [1] | [2] | [9] | [4] | [5]; [11] | [10] | [7]

CN[C@H]1CC[C@@H](c2ccc(Cl)c(Cl)c2)c2ccccc21
active: [3] 2 µM | [8] 1.58 µM | [5]; [11] 1.58 µM
inactive: [1]

CC(C)(C(=O)O)c1ccc(C(O)CCCN2CCC(C(O)(c3ccccc3)c3ccccc3)CC2)cc1 (stereo not given)
inactive: [1] | [2] | [9] | [4] | [5]; [11] | [10] | [6] | [7]
